In PMC7862700, “An all-to-all approach to the identification of sequence-specific readers for epigenetic DNA modifications on cytosine”:

How the values were obtained:
Test in all cases: DAPPL (digital affinity profiling via proximity ligation, sequencing); 10 mM Tris-HCl pH 7.5, 50 mM NaCl, 1 mM DTT, 4% glycerol, room temperature, 30 min; GST-TFs on glutathione beads, 16-mer random dsDNA library, 0.1% formaldehyde crosslink after washing; high values mean tight binding
Details in all cases: protein: recombinant; tags: N-terminal GST; dsDNA, one strand shown
FLI1 = biological target: T1, FLI1 (Homo sapiens, UniProt Q01543 1-452)
T1 sequence: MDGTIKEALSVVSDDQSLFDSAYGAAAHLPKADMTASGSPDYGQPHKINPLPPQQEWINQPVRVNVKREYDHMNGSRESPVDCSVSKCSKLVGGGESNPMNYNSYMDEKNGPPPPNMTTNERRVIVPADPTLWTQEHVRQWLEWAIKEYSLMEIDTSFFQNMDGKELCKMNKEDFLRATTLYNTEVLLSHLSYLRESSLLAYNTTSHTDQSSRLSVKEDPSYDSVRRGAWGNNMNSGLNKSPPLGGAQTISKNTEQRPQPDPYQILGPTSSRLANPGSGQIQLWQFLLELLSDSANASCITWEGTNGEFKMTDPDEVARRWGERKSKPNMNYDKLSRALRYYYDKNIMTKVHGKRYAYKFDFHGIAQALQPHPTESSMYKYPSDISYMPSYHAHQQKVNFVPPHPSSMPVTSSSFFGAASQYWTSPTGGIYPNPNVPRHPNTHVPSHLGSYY
Procedure, shortened: (§1)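 Human transcription factors were made in yeast as GST fusions, captured on glutathione beads and barcoded with DNA. With a tag-only sample included, the pool was incubated with 200 nmole of a random double-stranded 16-mer DNA library in Tris/NaCl/DTT/glycerol buffer at room temperature for 30 min, then crosslinked with 0.1% formaldehyde after washing, ligated by proximity, amplified and sequenced. For binding signal, each hexamer's read frequency for a factor is divided by its frequency for the tag-only sample.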

ELK1 = biological target: T2, ELK1 (Homo sapiens, UniProt P19419 1-428)
T2 sequence: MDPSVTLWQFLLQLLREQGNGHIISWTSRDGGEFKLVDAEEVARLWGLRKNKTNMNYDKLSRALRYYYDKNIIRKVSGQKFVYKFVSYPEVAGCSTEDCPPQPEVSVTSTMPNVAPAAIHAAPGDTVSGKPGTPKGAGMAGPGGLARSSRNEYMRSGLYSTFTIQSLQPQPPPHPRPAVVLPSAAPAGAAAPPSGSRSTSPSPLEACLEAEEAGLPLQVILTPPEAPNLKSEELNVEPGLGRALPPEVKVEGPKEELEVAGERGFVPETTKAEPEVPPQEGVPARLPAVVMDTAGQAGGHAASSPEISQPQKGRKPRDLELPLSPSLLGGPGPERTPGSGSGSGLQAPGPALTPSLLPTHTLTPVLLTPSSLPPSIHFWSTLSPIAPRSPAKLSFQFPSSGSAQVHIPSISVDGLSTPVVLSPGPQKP
Procedure, shortened: as §1

ELF1 = ELF1 (Homo sapiens, UniProt P32519 1-619)
Procedure, shortened: as §1

EHF = biological target: T3, EHF (Homo sapiens, UniProt Q9NZC4 1-300)
T3 sequence: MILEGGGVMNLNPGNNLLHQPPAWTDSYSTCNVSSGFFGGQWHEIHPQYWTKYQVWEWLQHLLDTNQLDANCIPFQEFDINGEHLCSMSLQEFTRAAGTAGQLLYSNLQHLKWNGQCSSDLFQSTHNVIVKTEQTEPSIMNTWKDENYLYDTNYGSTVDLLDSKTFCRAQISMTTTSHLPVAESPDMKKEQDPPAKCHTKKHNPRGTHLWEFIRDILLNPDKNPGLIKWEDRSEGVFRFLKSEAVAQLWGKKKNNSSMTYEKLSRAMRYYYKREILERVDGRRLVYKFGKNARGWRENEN
Procedure, shortened: as §1

ELK3 = biological target: T4, ELK3 (Homo sapiens, UniProt P41970 1-407)
T4 sequence: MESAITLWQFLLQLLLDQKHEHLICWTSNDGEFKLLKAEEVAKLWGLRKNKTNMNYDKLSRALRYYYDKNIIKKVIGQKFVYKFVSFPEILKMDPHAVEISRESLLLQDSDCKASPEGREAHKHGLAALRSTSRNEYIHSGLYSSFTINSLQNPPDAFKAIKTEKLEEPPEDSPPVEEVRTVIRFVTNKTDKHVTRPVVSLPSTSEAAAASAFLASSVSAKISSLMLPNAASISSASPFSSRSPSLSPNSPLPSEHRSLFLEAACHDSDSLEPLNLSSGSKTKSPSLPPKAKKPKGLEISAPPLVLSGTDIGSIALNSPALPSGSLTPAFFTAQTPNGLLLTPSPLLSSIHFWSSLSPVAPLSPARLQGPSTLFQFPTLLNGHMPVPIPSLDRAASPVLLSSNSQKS
Procedure, shortened: as §1

FEV = biological target: T5, FEV (Homo sapiens, UniProt Q99581 1-238)
T5 sequence: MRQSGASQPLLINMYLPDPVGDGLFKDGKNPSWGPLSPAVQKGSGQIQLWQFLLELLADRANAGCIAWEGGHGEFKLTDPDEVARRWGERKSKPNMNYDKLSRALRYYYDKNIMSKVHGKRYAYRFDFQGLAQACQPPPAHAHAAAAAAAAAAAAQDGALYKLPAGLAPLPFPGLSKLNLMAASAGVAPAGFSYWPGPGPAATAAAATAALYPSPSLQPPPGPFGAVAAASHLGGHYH
Procedure, shortened: as §1

ETV5 = ETV5 (Homo sapiens, UniProt P41161 1-510)
Procedure, shortened: as §1

SPIC = biological target: T6, SPIC (Homo sapiens, UniProt Q8N5J4 1-248)
T6 sequence: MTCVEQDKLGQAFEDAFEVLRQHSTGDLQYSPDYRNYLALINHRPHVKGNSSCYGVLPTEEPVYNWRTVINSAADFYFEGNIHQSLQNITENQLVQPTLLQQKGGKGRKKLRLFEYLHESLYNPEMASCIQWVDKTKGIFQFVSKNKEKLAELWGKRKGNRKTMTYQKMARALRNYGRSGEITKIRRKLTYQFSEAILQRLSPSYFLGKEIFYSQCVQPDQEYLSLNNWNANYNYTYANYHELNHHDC
Procedure, shortened: as §1

ELF4 = ELF4 (Homo sapiens, UniProt Q99607 1-663)
Procedure, shortened: as §1

ELK4 = biological target: T7, ELK4 (Homo sapiens, UniProt P28324-2 1-405)
T7 sequence: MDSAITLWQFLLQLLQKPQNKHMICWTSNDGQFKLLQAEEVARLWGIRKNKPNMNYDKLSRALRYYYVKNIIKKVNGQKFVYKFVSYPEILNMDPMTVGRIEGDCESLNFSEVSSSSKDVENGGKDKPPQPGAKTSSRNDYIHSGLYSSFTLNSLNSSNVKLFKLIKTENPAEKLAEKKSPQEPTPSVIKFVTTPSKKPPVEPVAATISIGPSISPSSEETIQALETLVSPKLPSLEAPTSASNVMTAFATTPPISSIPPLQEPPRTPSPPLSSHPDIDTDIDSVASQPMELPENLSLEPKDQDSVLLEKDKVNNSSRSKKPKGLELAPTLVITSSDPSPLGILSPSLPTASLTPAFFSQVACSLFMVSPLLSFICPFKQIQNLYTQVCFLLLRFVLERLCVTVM
Procedure, shortened: as §1

ETV2 = biological target: T8, ETV2 (Homo sapiens, UniProt O00321 1-342)
T8 sequence: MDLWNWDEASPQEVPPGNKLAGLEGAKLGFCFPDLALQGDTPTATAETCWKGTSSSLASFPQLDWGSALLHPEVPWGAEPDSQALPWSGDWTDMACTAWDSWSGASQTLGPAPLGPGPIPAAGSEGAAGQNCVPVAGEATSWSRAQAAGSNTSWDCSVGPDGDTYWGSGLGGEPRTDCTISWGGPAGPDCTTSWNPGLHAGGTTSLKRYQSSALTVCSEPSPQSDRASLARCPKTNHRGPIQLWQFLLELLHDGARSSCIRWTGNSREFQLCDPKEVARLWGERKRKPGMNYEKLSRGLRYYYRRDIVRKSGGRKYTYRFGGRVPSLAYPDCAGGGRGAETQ
Procedure, shortened: as §1

ELF3 = biological target: T9, ELF3 (Homo sapiens, UniProt P78545 1-371)
T9 sequence: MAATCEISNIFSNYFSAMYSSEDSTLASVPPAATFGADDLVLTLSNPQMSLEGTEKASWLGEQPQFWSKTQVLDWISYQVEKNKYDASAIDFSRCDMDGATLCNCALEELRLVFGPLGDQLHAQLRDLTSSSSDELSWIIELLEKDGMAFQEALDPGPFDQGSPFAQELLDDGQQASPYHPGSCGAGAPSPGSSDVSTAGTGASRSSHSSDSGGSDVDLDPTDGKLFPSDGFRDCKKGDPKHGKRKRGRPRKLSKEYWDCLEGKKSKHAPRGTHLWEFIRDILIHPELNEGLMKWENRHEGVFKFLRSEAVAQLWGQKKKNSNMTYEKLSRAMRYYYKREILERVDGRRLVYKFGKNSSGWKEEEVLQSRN
Procedure, shortened: as §1

ETV1 = ETV1 (Homo sapiens, UniProt P50549 1-477)
Procedure, shortened: as §1

GABPA = biological target: T10, GABPA (Homo sapiens, UniProt Q06546 1-454)
T10 sequence: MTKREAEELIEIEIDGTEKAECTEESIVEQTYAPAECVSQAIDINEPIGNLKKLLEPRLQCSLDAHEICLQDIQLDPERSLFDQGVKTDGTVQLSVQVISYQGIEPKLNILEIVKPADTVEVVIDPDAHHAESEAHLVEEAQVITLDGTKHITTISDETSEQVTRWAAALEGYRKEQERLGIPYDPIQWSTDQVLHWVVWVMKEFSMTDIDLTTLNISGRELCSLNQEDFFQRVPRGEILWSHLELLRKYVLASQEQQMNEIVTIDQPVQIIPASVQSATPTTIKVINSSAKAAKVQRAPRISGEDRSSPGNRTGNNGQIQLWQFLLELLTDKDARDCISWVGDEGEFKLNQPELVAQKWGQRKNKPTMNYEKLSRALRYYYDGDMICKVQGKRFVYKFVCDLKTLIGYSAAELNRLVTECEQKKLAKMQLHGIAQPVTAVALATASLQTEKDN
Procedure, shortened: as §1

ERG = biological target: T11, ERG (Homo sapiens, UniProt P11308 1-479)
T11 sequence: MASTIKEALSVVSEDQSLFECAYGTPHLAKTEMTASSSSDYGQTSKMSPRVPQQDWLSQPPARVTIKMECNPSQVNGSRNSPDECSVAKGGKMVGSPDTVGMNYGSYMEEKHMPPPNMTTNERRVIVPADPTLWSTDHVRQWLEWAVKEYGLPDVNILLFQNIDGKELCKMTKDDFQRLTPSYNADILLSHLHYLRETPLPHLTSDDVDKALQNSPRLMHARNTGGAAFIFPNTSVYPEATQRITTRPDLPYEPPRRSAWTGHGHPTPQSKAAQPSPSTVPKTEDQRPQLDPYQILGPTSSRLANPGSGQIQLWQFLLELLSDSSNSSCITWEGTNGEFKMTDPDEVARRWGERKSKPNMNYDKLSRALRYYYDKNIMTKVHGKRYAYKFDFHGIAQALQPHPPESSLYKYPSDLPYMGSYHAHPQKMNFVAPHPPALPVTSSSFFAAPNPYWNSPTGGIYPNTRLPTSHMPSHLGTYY
Procedure, shortened: as §1

SPI1 = SPI1 (Homo sapiens, UniProt P17947 1-270)
Procedure, shortened: as §1

ELF4, sequence (Q99607 whole entry): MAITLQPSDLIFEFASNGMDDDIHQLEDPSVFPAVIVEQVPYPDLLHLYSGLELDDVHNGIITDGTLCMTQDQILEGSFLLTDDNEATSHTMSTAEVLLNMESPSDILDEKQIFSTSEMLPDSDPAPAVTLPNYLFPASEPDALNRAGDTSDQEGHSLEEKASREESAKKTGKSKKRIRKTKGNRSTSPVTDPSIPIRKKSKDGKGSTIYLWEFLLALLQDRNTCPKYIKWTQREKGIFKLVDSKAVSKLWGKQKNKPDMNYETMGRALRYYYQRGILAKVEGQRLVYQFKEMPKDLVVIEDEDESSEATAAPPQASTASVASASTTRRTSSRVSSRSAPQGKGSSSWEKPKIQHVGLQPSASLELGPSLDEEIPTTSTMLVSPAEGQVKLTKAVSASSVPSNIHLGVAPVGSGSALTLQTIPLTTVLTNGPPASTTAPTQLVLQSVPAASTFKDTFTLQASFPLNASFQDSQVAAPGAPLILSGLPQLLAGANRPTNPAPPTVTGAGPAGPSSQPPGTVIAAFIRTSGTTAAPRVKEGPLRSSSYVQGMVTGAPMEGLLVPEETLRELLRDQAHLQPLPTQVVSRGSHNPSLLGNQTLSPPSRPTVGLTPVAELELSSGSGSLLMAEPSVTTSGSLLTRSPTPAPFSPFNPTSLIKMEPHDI
ETV1, sequence (P50549 whole entry): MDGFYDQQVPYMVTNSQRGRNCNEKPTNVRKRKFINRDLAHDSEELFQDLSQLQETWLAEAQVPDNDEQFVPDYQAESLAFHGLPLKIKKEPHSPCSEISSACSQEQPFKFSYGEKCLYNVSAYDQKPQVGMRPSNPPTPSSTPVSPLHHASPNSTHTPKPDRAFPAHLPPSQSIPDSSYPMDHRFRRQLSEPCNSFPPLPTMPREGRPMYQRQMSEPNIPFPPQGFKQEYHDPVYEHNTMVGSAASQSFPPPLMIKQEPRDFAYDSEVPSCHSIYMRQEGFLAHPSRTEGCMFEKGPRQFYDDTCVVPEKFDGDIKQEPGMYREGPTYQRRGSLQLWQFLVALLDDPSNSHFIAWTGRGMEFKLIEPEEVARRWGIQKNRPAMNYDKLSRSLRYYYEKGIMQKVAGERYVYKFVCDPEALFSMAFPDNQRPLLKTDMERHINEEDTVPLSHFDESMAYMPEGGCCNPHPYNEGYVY
ELF1, sequence (P32519 whole entry): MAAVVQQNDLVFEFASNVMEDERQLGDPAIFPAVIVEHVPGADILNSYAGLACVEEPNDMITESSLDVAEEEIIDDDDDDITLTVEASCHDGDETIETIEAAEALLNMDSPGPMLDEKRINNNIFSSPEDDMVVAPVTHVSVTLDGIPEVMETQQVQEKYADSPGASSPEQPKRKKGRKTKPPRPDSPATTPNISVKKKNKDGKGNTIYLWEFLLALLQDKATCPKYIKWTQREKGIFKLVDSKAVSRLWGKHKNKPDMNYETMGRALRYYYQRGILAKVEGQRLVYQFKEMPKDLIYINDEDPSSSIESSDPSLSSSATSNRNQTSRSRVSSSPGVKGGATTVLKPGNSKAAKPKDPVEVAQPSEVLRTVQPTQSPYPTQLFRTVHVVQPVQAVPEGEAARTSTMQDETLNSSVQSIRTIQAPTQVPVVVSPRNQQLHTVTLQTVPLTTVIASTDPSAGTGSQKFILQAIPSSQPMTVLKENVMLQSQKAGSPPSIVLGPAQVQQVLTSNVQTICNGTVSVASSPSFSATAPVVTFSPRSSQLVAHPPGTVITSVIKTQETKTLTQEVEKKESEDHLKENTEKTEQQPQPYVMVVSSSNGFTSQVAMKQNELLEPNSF
ETV5, sequence (P41161 whole entry): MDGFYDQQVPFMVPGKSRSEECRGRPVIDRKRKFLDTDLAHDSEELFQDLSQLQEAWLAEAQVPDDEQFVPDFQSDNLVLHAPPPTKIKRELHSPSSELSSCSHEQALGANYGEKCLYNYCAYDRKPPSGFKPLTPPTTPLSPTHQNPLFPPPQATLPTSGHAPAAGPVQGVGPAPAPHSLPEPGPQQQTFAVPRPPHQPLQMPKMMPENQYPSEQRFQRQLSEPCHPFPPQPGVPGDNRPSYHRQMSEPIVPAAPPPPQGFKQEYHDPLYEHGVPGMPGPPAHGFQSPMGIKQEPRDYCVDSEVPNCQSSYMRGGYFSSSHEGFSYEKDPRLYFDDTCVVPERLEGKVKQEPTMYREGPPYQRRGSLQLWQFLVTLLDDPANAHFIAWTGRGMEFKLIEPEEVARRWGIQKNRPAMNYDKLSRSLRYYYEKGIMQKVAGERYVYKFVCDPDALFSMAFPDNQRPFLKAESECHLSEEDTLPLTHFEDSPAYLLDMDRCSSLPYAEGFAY

GCAATG
binding signal (FLI1): 1.05 fold enrichment (6-mer frequency, TF over GST control)
binding signal (ELK1): 1.08 fold enrichment (6-mer frequency, TF over GST control)
binding signal (ELF1): 1.08 fold enrichment (6-mer frequency, TF over GST control)
binding signal (EHF): 1.04 fold enrichment (6-mer frequency, TF over GST control)
binding signal (ELK3): 1.03 fold enrichment (6-mer frequency, TF over GST control)
binding signal (FEV): 1.08 fold enrichment (6-mer frequency, TF over GST control)
binding signal (ETV5): 1.09 fold enrichment (6-mer frequency, TF over GST control)
binding signal (SPIC): 1.08 fold enrichment (6-mer frequency, TF over GST control)
binding signal (ELF4): 1.04 fold enrichment (6-mer frequency, TF over GST control)
binding signal (ELK4): 1.13 fold enrichment (6-mer frequency, TF over GST control)
binding signal (ETV2): 1.07 fold enrichment (6-mer frequency, TF over GST control)
binding signal (ELF3): 1.17 fold enrichment (6-mer frequency, TF over GST control)
binding signal (ETV1): 1.06 fold enrichment (6-mer frequency, TF over GST control)

CAACAA
binding signal (FLI1): 1.08 fold enrichment (6-mer frequency, TF over GST control)
binding signal (ELK1): 1.08 fold enrichment (6-mer frequency, TF over GST control)
binding signal (GABPA): 1.1 fold enrichment (6-mer frequency, TF over GST control)
binding signal (ERG): 1.01 fold enrichment (6-mer frequency, TF over GST control)
binding signal (ELF1): 1.06 fold enrichment (6-mer frequency, TF over GST control)
binding signal (EHF): 1.05 fold enrichment (6-mer frequency, TF over GST control)
binding signal (SPI1): 1.02 fold enrichment (6-mer frequency, TF over GST control)
binding signal (ELK3): 1.12 fold enrichment (6-mer frequency, TF over GST control)
binding signal (FEV): 1.05 fold enrichment (6-mer frequency, TF over GST control)
binding signal (ETV5): 1.02 fold enrichment (6-mer frequency, TF over GST control)
binding signal (SPIC): 1.06 fold enrichment (6-mer frequency, TF over GST control)
binding signal (ELF4): 1.13 fold enrichment (6-mer frequency, TF over GST control)
binding signal (ELK4): 1.02 fold enrichment (6-mer frequency, TF over GST control)
binding signal (ETV2): 1.08 fold enrichment (6-mer frequency, TF over GST control)
binding signal (ELF3): 1.2 fold enrichment (6-mer frequency, TF over GST control)
binding signal (ETV1): 1.05 fold enrichment (6-mer frequency, TF over GST control)
